Holding throughout (assay): Euclidean distance of Cell Painting phenotypic profile (signed KS, 77 features) to DMSO centroid (dimensionless distance); 5 or 10 uM (library dependent); higher = stronger phenotypic change vs DMSO (phenoactivity)
Conditions in all cases: 48 h

In one assay the test system is 786-O. An outline of the steps:
(§1)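 Stained cells were imaged confocally at 20X with 9 fields per well, after 48 h of exposure to library compounds at 10 or 5 uM (set by library; 0.1% DMSO final). The cells were five cancer lines and a healthy fibroblast line. From the images, Harmony extracted 77 features, each expressed as a signed Kolmogorov-Smirnov statistic relative to same-plate vehicle wells. Phenoactivity is measured as Euclidean distance to the median vehicle profile, using plate-position-corrected, correlation-weighted profiles averaged across replicates at the top dose.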

A further assay concerns A549. The procedure, abridged:
as §1

For the next assay, the system named is DU145. An outline of the steps:
as §1

Another assay deals with FB. The procedure, abridged: as §1
The test system of a further assay is OVCAR4. The procedure, abridged:
as §1

The subject of the next assay is HEPG2. The procedure, abridged: as §1

26 molecules from the supplement of paper PMC10127200 can be followed below.

Counter-ions that a name gives are not always drawn.

For the molecule `CCCCCCCCCCCCc1ccc(S(=O)(=O)Nc2nncs2)cc1`, the Euclidean distance with 786-O was found to be 1.69; with A549, 1.57; in the assay on DU145, 0.932; in the assay with FB, 1.16; in the assay on OVCAR4, 1.51.

In the case of `C[C@@H]1C[C@H]2[C@@H]3CCC4=CC(=O)C=C[C@]4(C)[C@@]3(Cl)[C@@H](O)C[C@]2(C)[C@@]1(OC(=O)c1ccco1)C(=O)CCl` [Mometasone furoate], the Euclidean distance stood at 2.05 with 786-O; 1.97 in the assay with A549; 1.79 with FB; 0.88 in the assay with HEPG2; 2.18 in the assay on OVCAR4.

Take `Cc1c(C)c2c(c(C)c1O)CCC(C)(COc1ccc(CC3SC(=O)NC3=O)cc1)O2` (stereo not given) [Troglitazone (CS-045)]: the Euclidean distance with 786-O worked out at 1.4; with A549, 1.51; in the assay on FB it was 0.893; with HEPG2 it was 0.876; in the assay with OVCAR4, 1.2.

For `CC[C@H](C)[C@H](N)C1=N[C@H](C(=O)N[C@@H](CC(C)C)C(=O)N[C@H](CCC(=O)[O-])C(=O)N[C@H](C(=O)N[C@H]2CCCCNC(=O)[C@H](CC(N)=O)NC(=O)[C@@H](CC(=O)[O-])NC(=O)[C@H](Cc3cnc[nH]3)NC(=O)[C@@H](Cc3ccccc3)NC(=O)[C@H]([C@@H](C)CC)NC(=O)[C@@H](CCCN)NC2=O)[C@@H](C)CC)CS1.[Zn+2]` [Bacitracin Zinc], the Euclidean distance in the assay on 786-O is 0.919; with A549 it was 0.811; in the assay on FB, 0.932; in the assay on HEPG2, 1.77; in the assay on OVCAR4, 1.44.

Consider `O=S(=O)(NCCNC/C=C/c1ccc(Br)cc1)c1cccc2cnccc12`, for which the Euclidean distance in the assay on 786-O was determined as 2.02; in the assay with A549, 1.32; with DU145, 2.19; in the assay on FB it was 1.3; with OVCAR4, 1.89.

Turning to `COC(=O)/C=C/C(=O)OC` [Dimethyl Fumarate], the Euclidean distance in the assay on 786-O was 1.01; in the assay with A549 it was 1.07; in the assay on FB, 0.598; in the assay on HEPG2 it was 1; with OVCAR4, 1.15.

In the case of `CCCCC1(COC(=O)CCC(=O)O)C(=O)N(c2ccccc2)N(c2ccccc2)C1=O` [Suxibuzone], the Euclidean distance in the assay on 786-O amounted to 0.771; in the assay with A549, 0.893; in the assay on FB it was 1.12; in the assay on HEPG2 it was 0.518; with OVCAR4, 1.57.

Regarding `C[C@H](CSC(=O)c1ccccc1)C(=O)N1C[C@@H](Sc2ccccc2)C[C@H]1C(=O)O` [Zofenopril calcium], the Euclidean distance in the assay with 786-O amounted to 0.845; in the assay with A549 it was 0.393; with FB it was 0.787; in the assay with HEPG2, 0.559; with OVCAR4 it was 0.93.

For the molecule `COc1c2occc2cc2ccc(=O)oc12` [Methoxsalen], the Euclidean distance in the assay with 786-O was 0.745; in the assay with A549, 0.658; with FB it was 0.948; with HEPG2 it was 0.988; with OVCAR4, 1.08.

Turning to `NC(=O)c1nc(F)cnc1O` [Favipiravir (T-705)], the Euclidean distance in the assay with 786-O is 0.685; with A549, 0.513; with FB, 0.835; in the assay on HEPG2, 0.762; in the assay on OVCAR4, 0.894.

In the case of `Cc1ccsc1C(=CCCN1CCC[C@@H](C(=O)O)C1)c1sccc1C` [Tiagabine], the Euclidean distance in the assay on 786-O stood at 0.676; with A549, 0.377; in the assay with FB, 0.779; in the assay on HEPG2, 0.574; in the assay on OVCAR4 it was 1.14.

In the case of `CCC(C)(Oc1ccc(C2(c3ccc(OC(C)(CC)C(=O)O)cc3)CCCCC2)cc1)C(=O)O` (stereo not given) [Clinofibrate], the Euclidean distance in the assay on 786-O was 1.38; in the assay with A549, 0.971; in the assay on FB it was 0.938; with HEPG2 it was 0.433; in the assay on OVCAR4, 1.33.

`Cc1cc(C)nc(NS(=O)(=O)c2ccc(N)cc2)n1` [Sulfamethazine]: the Euclidean distance in the assay with 786-O was found to be 1.04; in the assay on A549, 0.914; in the assay on FB, 0.861; in the assay on HEPG2, 0.849; in the assay with OVCAR4, 1.17.

On to `O=c1c(-c2ccc(O)cc2)coc2cc(O[C@@H]3O[C@H](CO)[C@@H](O)[C@H](O)[C@H]3O)ccc12` [Daidzin], for which the Euclidean distance in the assay with 786-O is 0.57; in the assay with A549 it was 0.784; with FB it was 0.914; in the assay on HEPG2 it was 0.745; in the assay on OVCAR4, 1.17.

Turning to `Cc1c(OCC(F)(F)F)ccnc1C[S+]([O-])c1nc2ccccc2[nH]1` (stereo not given) [Lansoprazole], the Euclidean distance in the assay on 786-O is 1.16; in the assay on A549, 2.3; with FB it was 0.815; in the assay with HEPG2, 1.08; in the assay on OVCAR4, 0.948.

In the case of `CN(C)CCOC(c1ccccc1)c1ccccc1` [Diphenhydramine HCl], the Euclidean distance with 786-O was found to be 0.916; in the assay with A549, 0.411; with FB it was 0.777; with HEPG2, 0.793; in the assay with OVCAR4 it was 0.518.

Consider `C[C@@H]1CN(c2c(F)c(N)c3c(=O)c(C(=O)O)cn(C4CC4)c3c2F)C[C@H](C)N1` [Sparfloxacin], for which the Euclidean distance was found to be 0.878 in the assay with 786-O; 1.28 in the assay with A549; 0.552 in the assay with FB; 0.632 in the assay with HEPG2; 1.26 in the assay on OVCAR4.

Take `CCc1cc2c(cc1N1CCC(N3CCOCC3)CC1)C(C)(C)c1[nH]c3cc(C#N)ccc3c1C2=O` [Alectinib hydrochloride]: the Euclidean distance with 786-O was 1.42; in the assay on A549, 2.36; in the assay on FB it was 1.91; in the assay with HEPG2, 0.611; in the assay with OVCAR4, 1.42.

In the case of `Cc1cc2c(s1)Nc1ccccc1N=C2N1CCN(C)CC1` [Olanzapine], the Euclidean distance was determined as 1.03 in the assay with 786-O; 1.01 in the assay on A549; 1.48 with FB; 0.621 with HEPG2; 1.61 with OVCAR4.

Consider `O=c1c(O)c(-c2ccc(O)cc2O)oc2cc(O)cc(O)c12` [Morin Hydrate], for which the Euclidean distance turned out to be 0.826 in the assay with 786-O; 0.616 with A549; 0.68 in the assay with FB; 0.312 in the assay with HEPG2; 1.06 in the assay with OVCAR4.

With `CC(C)(C)[C@@H]1NC(=O)O[C@@H]2CCC[C@H]2OC/C=C/C(F)(F)c2nc3ccccc3nc2O[C@@H]2C[C@@H](C(=O)N[C@]3(C(=O)NS(=O)(=O)C4(C)CC4)C[C@H]3C(F)F)N(C2)C1=O` [Glecaprevir], the Euclidean distance came to 1.01 with 786-O; 1.22 with A549; 0.806 in the assay with FB; 0.687 in the assay with HEPG2; 0.812 with OVCAR4.

With `Cc1nnc(SCC2=C(C(=O)O)N3C(=O)[C@@H](NC(=O)Cn4cnnn4)[C@H]3SC2)s1` [Cefazolin], the Euclidean distance came out at 1.28 in the assay with 786-O; 0.455 in the assay with A549; 1.6 with FB; 0.891 with HEPG2; 1.58 in the assay on OVCAR4.

Turning to `COc1cc2ccc(=O)oc2cc1O` [Scopoletin], the Euclidean distance was found to be 1.25 in the assay on 786-O; 0.713 with A549; 0.934 with FB; 0.82 in the assay with HEPG2; 1.3 in the assay with OVCAR4.

For the molecule `CCC1(c2ccccc2)C(=O)NCNC1=O` [Primidone], the Euclidean distance in the assay with 786-O amounted to 1.2; with A549, 0.708; in the assay on FB it was 1.19; with HEPG2 it was 0.442; in the assay with OVCAR4 it was 2.2.

On to `CCN1CCCC1CNC(=O)c1cc(S(N)(=O)=O)ccc1OC` (stereo not given) [Sulpiride], for which the Euclidean distance in the assay on 786-O was 0.713; with A549 it was 1.29; in the assay with FB, 0.953; in the assay on HEPG2 it was 1.17; in the assay with OVCAR4 it was 0.676.

Regarding `Cc1ccc(C(=O)Nc2ccc(CN3CCN(C)CC3)c(C(F)(F)F)c2)cc1C#Cc1cnc2[nH]ncc2c1` [GZD824 Dimesylate], the Euclidean distance stood at 4.23 in the assay on 786-O; 4.68 with A549; 5.04 with FB; 5.49 in the assay with HEPG2; 4.87 with OVCAR4.
